Rows were chosen to be rich in hits. Some 2.6% of all compounds tested hit in one or more screens of this group.
Shn3 inh set2 = reduction of Shn3 3'UTR firefly luciferase signal, primary screen, Schnurri-3 inhibitor project, cell-based, Clone20 osteoblasts, set 2. Clone20 osteoblast Shn3 3'UTR firefly luciferase, 24 h. inhibition, % at 12.5 µM. 360,000 tested, 0.52% active. AID 588674, 2011;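 active = mean inhibition of at least 75% with every replicate also reaching 75%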;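 note: 0% = median of neutral control wells and 100% = pilot-screen positive control compound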
CF NFkB inh = inhibitors of PAF-induced NF-kB signaling, primary screen, cell-based, GFP fluorescence, uHTS; 360,000 tested, 0.86% active; inhibition, % at 5 µM; KKLEB NF-kB-GFP reporter, GFP fluorescence overnight;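 active = at least 50% inhibition at 5 µM, scaled per plate between neutral and stimulator controls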;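 note: PAF is a Pseudomonas aeruginosa culture filtrate used as stimulus; plate controls were PAF-stimulated DMSO wells for no effect and unstimulated DMSO wells for full effect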
KKLEB tox = cytotoxicity in KKLEB CF airway cells, primary screen, cytotoxicity control for CF NF-kB inhibitor project, cell-based, uHTS, fluorescence assay plates | KKLEB CF airway cells viability, ATPlite luminescence, overnight; active compounds read low; cells stimulated with P. aeruginosa culture filtrate | activity change (cytotoxicity), % at 5 µM | 360,000 tested, 0.36% active | AID 602141, 2011;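 active = corrected activity change at or below -50% at 5 µM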
HIF-2a block = HIF-2a reporter inhibitors, primary screen, luminescence, 786-0 RCC cells | inhibition, % at 18.8 µM | 786-0 RCC cells HIF-2a reporter, luciferase luminescence, overnight | 360,000 tested, 0.72% active | AID 624352, 2012;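 active = inhibition of the luminescence signal of 40% or more relative to plate controls, in a single-dose primary screen at 18.75 µM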
Peg3 promoter = Peg3 promoter-driven luciferase inhibitors, primary screen, cell-based, HeLa, luciferase luminescence; HeLa PEG-Prom luciferase reporter, overnight; inhibition, % at 20 µM; 360,000 tested, 1.7% active;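 active = inhibition of at least 50% at 20 µM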
* marks the source's active call; other numbers are inactive results; nt = no result given.

SMILES | Shn3 inh set2 | CF NFkB inh | KKLEB tox | HIF-2a block | Peg3 promoter
O=C(N/N=C/c1coc2ccccc2c1=O)c1ccccc1 | 10 | 6 | 3 | 10 | 11
COc1cc2nc(CN(C)Cc3ccc(Cl)cc3)[nH]c(=O)c2cc1OC | -4 | 11 | -2 | 28 | 16
CCOc1ccc(Br)cc1C(=O)Nc1ccc(C(=O)NCC(C)C)cc1 | 60 | -4 | -10 | 9 | 95*
Cc1ccc(NC(=O)CCNC(=O)c2ccc(Cl)cc2)cc1C | -8 | 17 | -16 | -25 | -6
O=[N+]([O-])c1ccc2c(c1)nc1n2CCN(CC2CCCO2)C1 (stereo not drawn) | -18 | -17 | 6 | -41 | -50
C/C(=N\NC(=O)c1cc(C)nc2ccccc12)c1ccccn1 | 95* | -58 | 11 | -8 | 46
COc1ccccc1/C=N/Nc1cc(C)nc2ccc(C)cc12 | -95 | -15 | 7 | -78 | -46
Cc1nn(-c2ccccc2)c2nc(C(F)F)cc(C(F)F)c12 | 2 | 11 | -5 | 6 | -3
COc1cc(/C=C(\C#N)c2nc3ccccc3[nH]2)cc(Br)c1OCc1ccccc1 | 13 | -2 | -7 | -6 | 53*
COc1ccccc1CNc1nc(Nc2cccc(-c3cnco3)c2)c2sccc2n1 | 84 | 22 | -16 | -7 | 91*
COc1ccc(C(=O)OCC(=O)c2ccc(CNC(C)=O)s2)cc1 | -44 | 0 | 0 | -48 | -38
CCC1(c2ccccc2)NC(=O)N(CC(=O)NNC(=O)c2ccoc2C)C1=O (stereo not drawn) | -21 | 9 | -7 | 5 | 2
CC(Oc1ccc(Cl)cc1)C(=O)NNC(=S)NC(=O)c1ccco1 (stereo not drawn) | 35 | 3 | -5 | 28 | 15
NC(=S)NN=C1c2cc(OCCN3CCOCC3)ccc2-c2ccc(OCCN3CCOCC3)cc21 | 22 | -51 | -38 | 19 | 107*
C(=N\N1CCN(Cc2ccccc2)CC1)/c1ccc(-c2ccccc2)cc1 | 89* | -7 | -2 | 11 | -4
COc1cc(OC)cc(C(=O)Nn2cc(C(=O)Nc3ccc(F)cc3F)c3ccccc3c2=O)c1 | 14 | -4 | 2 | 25 | 19
CC(=NNc1nc2ccccc2o1)c1cc2ccccc2cn1 | 80 | -10 | -7 | -57 | 89*
C[C@@H]1C[C@@H]2OC(=O)[C@]3(C)[C@H]2[C@@H](OC3(C)O)[C@]2(C)C(=O)C=C[C@H]12 (stereo partly drawn) | -49 | 3 | -12 | -15 | 3
O=[N+]([O-])c1cc(Cl)c(O)c2ncccc12 | 10 | 15 | 1 | 3 | 57*
CC(C)C[C@H]1CN=C(N(C)C)N1CC1CCCCCC1 | 87* | -2 | 13 | -7 | -9
CCCc1cc(=O)oc2c3c(c4c(c12)OC(C)(C)C=C4)OC(C)C(C)C3O (stereo not drawn) | 74 | 40 | -13 | 26 | 3
Cc1cc(-c2nc(C)c(-c3nnc(SCC(=O)Nc4ccc(Cl)cc4)n3C)s2)no1 | 8 | -10 | 6 | 10 | 18
CCCCCCNC(=O)c1cn(CC)c2cc(N3CCN(C)CC3)c(F)cc2c1=O | 17 | 4 | -12 | 22 | 54*
CC(=O)Oc1ccc(-c2nc3ccccc3c(=O)o2)cc1 | 5 | 1 | 12 | 23 | 77*
